The results in this text go back to PubChem BioAssay AID1259311 (ICCB-Longwood Screening Facility, Harvard Medical School, 2017).

“And” between values parts separate entries of the source, which are not always exact repeats. Equal entries are not always repeated. About 1,100 (0.33%) of roughly 330,000 compounds were called active. No stated cut-off is given here; in the data, active means inhibition above about 85%; inactive means the rest. For the sample, actives were picked, then their nearest neighbours and some compounds at random. Some structures have more than one record in an assay (separate samples or runs), and their calls can disagree.

The assay is described as follows: growth inhibition of S. aureus RN4220, primary screen, OD600 (AID 1259311).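 Further: plate controls were untreated cells for no effect and reference antibiotic for full effect.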 The settings on record: OD600, 16 h, stronger effect = higher value.
With `COc1cccc(C=NNc2ncnc3c2ncn3Cc2ccccc2)c1O`, the inhibition – broadly, the drop in the measured response relative to a control, in per cent – is 9.44% (inactive).

On to `Cc1ccc(OCC(=O)NN=Cc2cc([N+](=O)[O-])ccc2N2CCCCC2)cc1`, for which the inhibition was 15.8% (inactive).

Take `Cc1cc(N=Nc2ccc3ccccc3c2)ccc1O`: the inhibition is 99.9% (active).

In the case of `N=C1C(c2nc3ccccc3s2)=C(O)CN1NC(=O)c1ccc([N+](=O)[O-])cc1`, the inhibition was 31.5% (inactive).

For the compound `O=C(Nc1ccccc1)Oc1cccc2cccnc12`, the inhibition is 94.9% (active).

Turning to `OCc1ccc(OCCCOc2cccc3cccnc23)cc1`, the inhibition is 4.11% (inactive).

In the case of `OCCC1CC(O)C(O)[C@]2(Cc3ccccc3O2)O1` (some centres undefined), the inhibition is 1.1% (inactive) and -0.123% (inactive) and 7.32% (inactive).

Turning to `CCc1ccc2c(c1)C1(NN=C(c3ccccc3)S1)C(=O)N2` (centres undefined), the inhibition was 92.6% (active).

As for `Cc1cc(C(=O)NN=Cc2cc(Cl)cc([N+](=O)[O-])c2O)n[nH]1`, the inhibition was 7.38% (inactive).

Turning to `CC(C)c1nnc(NC(=O)COC(=O)/C=C/c2ccc([N+](=O)[O-])cc2)s1`, the inhibition is -2.74% (inactive).

In the case of `COc1cccc(C=NNC(=O)CNC(=O)C2COc3ccccc3O2)c1O` (centres undefined), the inhibition is 2.29% (inactive).

Regarding `S=C(Nc1ccccc1)Nc1ccc2ccccc2c1`, the inhibition was -8.9% (inactive).

As to `Cc1cccc(NC(=O)c2ccc([N+](=O)[O-])o2)c1`, the inhibition was 35.2% (inactive).

Consider `O=C(COC(=O)c1ccc(F)cc1)NCC1COc2ccccc2O1` (centres undefined), for which the inhibition was -4.66% (inactive).

`CC(=NN=C(c1ccccc1)c1ccccc1)c1ccco1`: the inhibition is 7.82% (inactive).

Consider `O=C(NC(C(=O)NN=Cc1ccccn1)c1n[nH]c(=O)c2ccccc12)c1ccccc1` (centres undefined), for which the inhibition was 0.248% (inactive).

Turning to `c1ccc(C(c2ccccc2)N2CCN(Cc3nnnn3C3CCCCC3)CC2)cc1`, the inhibition was -1.54% (inactive).

`O=C(Nn1cnnc1)c1ccc([N+](=O)[O-])cc1`: the inhibition was 4.07% (inactive).

Turning to `NC(=O)C1CCN(C(=O)COc2cccc3cccnc23)CC1`, the inhibition is -6.77% (inactive).

As to `O=C1C2N=NN(CC(=O)N3N=C(c4cccc5ccccc45)CC3c3ccccc3)C2C(=O)N1c1ccccc1` (centres undefined), the inhibition was 7.1% (inactive).

Consider `O=C(O)C(c1ccccc1)N1C(=O)/C(=C\c2ccc(-c3cccc(Cl)c3)o2)SC1=S` (centres undefined), for which the inhibition is 95.5% (active).

Turning to `COc1ccc(CC(O)=C(C#N)c2nc3ccccc3[nH]2)cc1OC`, the inhibition is -2.45% (inactive).

On to `O=C(c1cccc([N+](=O)[O-])c1)N1CCN(Cc2ccccc2)CC1`, for which the inhibition is 2.33% (inactive).

Consider `O=S(=O)(NN=Cc1ccc(OC2CSC2)cc1)c1ccccc1`, for which the inhibition is 2.43% (inactive).

For the compound `CC(NC(=O)c1nc[nH]c1C(=O)NCCCCCNC(=O)OC(C)(C)C)c1ccccc1` (centres undefined), the inhibition was 8.53% (inactive) and 1.7% (inactive).

As to `Cc1ccc(NC(=S)Nc2ccc(F)cc2)cc1`, the inhibition is -0.939% (inactive).

`CON=Cc1ccc(Sc2ccc(C)cc2)c([N+](=O)[O-])c1`: the inhibition is -19% (inactive).

On to `CCCCC1CC1C(NC(=O)c1ccccc1)c1ccccc1C(F)(F)F` (centres undefined), for which the inhibition is 9.97% (inactive).

With `COC(=O)C1=C(c2ccc(C(C)=O)cc2)CC2CCC1N2C(=O)NCc1ccc(F)cc1` (centres undefined), the inhibition is 1.41% (inactive).

`Cc1cc(C(=O)NN=Cc2ccncc2)c(C)o1`: the inhibition was -0.256% (inactive).

As to `O=C(Nc1ccccc1C(=O)Nc1ccncc1)c1ccc([N+](=O)[O-])cc1`, the inhibition is 3.63% (inactive).

`CCN1/C(=C/c2ccc3ccc(C)cc3[n+]2CC)Sc2ccccc21`: the inhibition was 100% (active).

`Cc1ccc(OCC(=O)NNC(=S)NCc2ccccc2)cc1`: the inhibition was 3.38% (inactive).

For the compound `COC(=O)[C@@]12CCCCN1C(c1ccc(-c3ccc4c(c3)OCO4)cc1)C1C(=O)N(C)C(=O)C12` (some centres undefined), the inhibition is -2.68% (inactive).

For `CC(NC(=O)c1nc[nH]c1C(=O)NC(C)c1ccccc1)C(=O)OCc1ccccc1` (centres undefined), the inhibition was 6.68% (inactive).

As to `COc1ccc(C(CCN(Cc2ccc(OC)c(OC)c2)C(=O)CCl)c2ccccc2)cc1` (centres undefined), the inhibition was 85.5% (active).

In the case of `Cc1cccc(NC(=NS(=O)(=O)c2ccccc2)c2ccccc2)n1`, the inhibition is -0.262% (inactive).

`Cc1cccc(-n2c(C)cc(C=NO)c2C)c1`: the inhibition is -4.73% (inactive).

Consider `Cc1cccc(OCC(=O)NC2CC(C)(C)NC(C)(C)C2)c1`, for which the inhibition is -1.7% (inactive).

Turning to `COc1ccc(S(=O)(=O)Nc2ccc3c(c2)C(=O)N(C(C)CO)CC(C)C(CN(C)CC2CC2)O3)cc1` (centres undefined), the inhibition was 1.05% (inactive).

Turning to `COc1ccccc1CN1CCN(C(c2ccccc2)c2ccccc2)CC1`, the inhibition was -0.651% (inactive).

`CCC(C)N1CCC2(CC1)N=c1c(c3c4c5c(C)c(O)c3c(O)c1=NC(=O)C(C)=CC=CC(C)C(O)C(C)C(O)C(C)C(OC(C)=O)C(C)C(OC)C=CO[C@@](C)(O5)C4=O)N2` (some centres undefined): the inhibition is 99.7% (active).

`COc1ccc(NC(=O)/C(Cl)=C(/Cl)S(=O)Cc2ccc(C)cc2)cn1` (centres undefined): the inhibition is 93.4% (active).

As for `CCCc1c(C(=O)NN=Cc2ccc(OC)c(OCc3ccccc3)c2)nnn1-c1nonc1N`, the inhibition is 14% (inactive).

Consider `CCOC(=O)C1(CCOc2ccccc2)CCN(Cc2ccc(C#CCCO)cc2)CC1`, for which the inhibition is 5.24% (inactive).

Turning to `COC(=O)C1=C(c2cccc(OC)c2OC)CC2CCC1N2C(=O)NCCNC(C)=O` (centres undefined), the inhibition was 2.83% (inactive).

As for `O=C1CS/C(=N/N=Cc2ccncc2)N1`, the inhibition was 2.12% (inactive).

As for `O=C(CSc1nc2ccccc2c(=O)n1-c1ccccc1F)N1CCOCC1`, the inhibition is -0.567% (inactive).

Turning to `NC(Cc1ccc(O)cc1)c1cn(C(CCC(=O)O)C(=O)N2CCNCC2)nn1` (centres undefined), the inhibition is 3.88% (inactive).

Regarding `COc1ccc(C(C)=NNC(=O)CSc2nnc(C)s2)cc1`, the inhibition was 6.45% (inactive).

For the compound `Cc1cc(=O)[nH]c(NN=Cc2ccccc2Cl)n1`, the inhibition was 2.01% (inactive).

Take `O=S(=O)([N-]c1nc2ccccc2nc1-[n+]1ccc(Cc2ccccc2)cc1)c1ccc(Br)s1`: the inhibition is 94.6% (active).

In the case of `CCOC(=O)C1C2COc3ccc(Br)cc3C2N2C(=O)N(c3ccc(C(F)(F)F)cc3)C(=O)[C@@]12C` (some centres undefined), the inhibition was -6.79% (inactive).

For the compound `Cc1nc2c(-c3ccccc3)c(C)[nH]n2c(=O)c1Cl`, the inhibition is 5.58% (inactive).

For `Oc1ccc(Br)cc1C=Nn1c(COc2ccccc2)n[nH]c1=S`, the inhibition was 5.82% (inactive).

Take `CCCCCn1c(=O)c(C(=O)NCc2ccccc2)c(O)c2ccccc21`: the inhibition was -1.56% (inactive).

For `O=C1CCC(O)CCN1CCC(Sc1ccccc1)c1ccccc1` (centres undefined), the inhibition is 10.9% (inactive).

On to `C=C[C@]1(C)CC(OC(=O)CSCCN(CC)CC)[C@]2(C)C(C)CC[C@]3(CCC(=O)C32)C(C)C1O` (some centres undefined), for which the inhibition is 101% (active).

As for `O=C(Cc1ncc(C(F)(F)F)cc1Cl)Nc1cccc(Br)c1`, the inhibition was -2.16% (inactive).

For the compound `COc1ccc(C=NNc2ccc([N+](=O)[O-])cc2S(=O)(=O)N2CCN(C)CC2)cc1`, the inhibition is -2.66% (inactive).

Turning to `CC(=O)OCC(=O)C1CCC2C3CCC4CC(O)CC[C@]4(C)C3C(=O)C[C@]12C` (some centres undefined), the inhibition is 2.69% (inactive).

Take `CCOc1cc(C=NO)ccc1OCc1ccccc1F`: the inhibition was 7.66% (inactive).

As to `O=c1c2ccccc2nc(/C=C/c2ccco2)n1-c1ccccc1O`, the inhibition was 95.7% (active).

With `Cc1nnc(SCC2=C(C(=O)O)N3C(=O)C(NC(=O)Cn4nc(C)c(Cl)c4C)C3SC2)s1` (centres undefined), the inhibition was 99.6% (active).

`Cc1ccc(NC(=O)CN2C(=O)SC(=Cc3cccn3-c3cccc(C(=O)O)c3)C2=O)cc1C`: the inhibition was 8.73% (inactive).

`OCCC1CC(O)C(O)[C@@]2(CCCc3ccccc3O2)O1` (some centres undefined): the inhibition was -1.69% (inactive) and 51.2% (inactive) and 98.7% (active).

`Cn1c(NN=Cc2ccccc2)nc2sc3c(c2c1=O)CCC3`: the inhibition is 6.77% (inactive).

For `C#CCOCCOCCOCCNc1nc(N2CCN(C(=O)C(CCCCN)n3cc(CCC(=O)O)nn3)CC2)nc(N2CCN(C(=O)C(C(C)O)n3cc(CCCCN)nn3)CC2)n1` (centres undefined), the inhibition is -0.306% (inactive).

Take `COC(=O)c1cc(OC)ccc1-c1ccc(OC)cc1`: the inhibition was -2.37% (inactive).

With `CC(C(O)c1ccccc1)N(C)C(=O)CCc1ccccc1` (centres undefined), the inhibition is 0.814% (inactive).

Take `CC(=O)c1cccc(NC(=O)C2COc3ccccc3O2)c1` (centres undefined): the inhibition is 4.71% (inactive).

For the compound `CC(CC(=O)Nc1ccc([N+](=O)[O-])cc1)=NNC(=O)C1CC12CCC2` (centres undefined), the inhibition is 3.47% (inactive).

As for `Cn1cc(Cl)c(C(=O)NNC(=S)Nc2cccc(Cl)c2)n1`, the inhibition was 4.73% (inactive).

With `COCCNC(=O)C1CCCN1S(=O)(=O)c1cccc2cccnc12` (centres undefined), the inhibition is 6.77% (inactive).

Turning to `COc1ccc(C2=NN(c3nc4ccccc4s3)C(=O)C2)cc1`, the inhibition was 97.7% (active).

As for `O=C(CC(O)(C(F)(F)F)C(F)(F)F)Nc1ccc(Cl)c(Cl)c1`, the inhibition is 100% (active).

As for `N#CC1=C(SCc2ccccc2)NC(=O)C(C#N)C12CCCC2` (centres undefined), the inhibition was 13.6% (inactive).

For the compound `Clc1ccc(NN=Cc2cccs2)nn1`, the inhibition is 4.84% (inactive).

With `C#Cc1ccc(C2C=C(C(=O)N3CCOCC3)OC(OCC)C2CCCO)cc1` (centres undefined), the inhibition was 2.8% (inactive) and 5.16% (inactive).

As for `O=C(O)CC1(CC(=O)Nc2cccc(C(F)(F)F)c2)CCCC1`, the inhibition was 3.93% (inactive).

`Cc1ccc(NS(=O)(=O)c2cc([N+](=O)[O-])ccc2NN=Cc2sc(N3CCOCC3)nc2-c2ccccc2)c(C)c1`: the inhibition is -5% (inactive).

Consider `O=C(NN=Cc1c[nH]c2ccccc12)c1ccc(O)c(O)c1`, for which the inhibition was -0.918% (inactive).

On to `CON=Cc1ccc(N2CCOCC2)c([N+](=O)[O-])c1`, for which the inhibition is 6.02% (inactive).

Turning to `COc1ccc2c(c1)OC(O)(C(F)(F)C(F)F)CC2=O` (centres undefined), the inhibition is 99.2% (active).

In the case of `CCC1=C2CCC3C(=O)N(CC)C(=O)C3C2[C@@]2(Cc3ccccc3)C(=NCCOC)OC(=O)N2C1=O` (some centres undefined), the inhibition was 4.23% (inactive).

With `O=C(NCc1ccccc1)C1=CC(c2ccc(C(F)(F)F)cc2)CC(OCc2ccc(CO)cc2)O1` (centres undefined), the inhibition is 5.86% (inactive).

Turning to `N#CC(=NNc1cc(Cl)cc(Cl)c1)c1nnc2n1CCCCC2`, the inhibition is 0.845% (inactive).

As for `FC(F)(F)c1cccc(NC(=S)Nc2cccc(Cl)c2)c1`, the inhibition was 100% (active).

`CC(C)(C)C1C=C(C(=O)N2CCN(Cc3ccccc3)CC2)OC(OCc2ccc(CO)cc2)C1` (centres undefined): the inhibition was 8.07% (inactive) and 4.07% (inactive).
